Targets with a hit are over-represented here; the source holds about 8,800 in all. About 0.5% of all pairs of compound and target were hits.
Key:
Experiment in all cases: log2 fold change, soluble protein after heating vs DMSO (PISA); higher = thermal stabilisation; K562 lysate, 10 uM; active = over 0.2 and 3.5 SD of the protein, either way, in both replicates (recomputed)
alvocidib = compound: CN1CC[C@H](c2c(O)cc(O)c3c(=O)cc(-c4ccccc4Cl)oc23)[C@H](O)C1 [alvocidib]
Method in brief: (§1)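 Following dounce homogenisation of K562 pellets in PBS pH 7.4 with 1 mM MgCl2, crude extract at 1 mg/mL protein was incubated for 30 min with 10 μM compound. Aliquots were then heated for 3 min over 48°C-58°C and pooled, NP-40 was added to 0.5% at 4°C, and soluble protein was recovered as the supernatant at 21,000xg for 90 min. Channel-sum-equalised TMTpro 16plex LC-MS/MS quantified this protein. Each value, from duplicates, is a log-two fold change in thermal stability relative to solvent controls.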

Tubastatin A = compound: CN1CCc2c(c3ccccc3n2Cc2ccc(C(=O)NO)cc2)C1 [Tubastatin A]
Method in brief: as §1

[1] = compound: CNC(=O)C1=CC=CC=C1NC2=NC(=NC=C2Cl)NC3=C(C=C(C=C3)N4CCOCC4)OC
Method in brief: as §1

defactinib = compound: CNC(=O)c1ccc(Nc2ncc(C(F)(F)F)c(NCc3nccnc3N(C)S(C)(=O)=O)n2)cc1 [defactinib]
Method in brief: as §1

[2] = compound: CNc1nc(-c2ccc3c(N)n[nH]c3c2)cc(N2C[C@@H](C(=O)NC3CCCCC3)CC[C@H]2C)n1
Method in brief: as §1

encorafenib = compound: COC(=O)N[C@@H](C)CNc1nccc(-c2cn(C(C)C)nc2-c2cc(Cl)cc(NS(C)(=O)=O)c2F)n1 [encorafenib]
Method in brief: as §1

[3] = compound: COC(=O)[C@H](CCSC)NC(=O)C1=C(C=C(C=C1)NC[C@H](CS)N)C2=CC=CC=C2
Method in brief: as §1

alisertib = compound: COc1cc(Nc2ncc3c(n2)-c2ccc(Cl)cc2C(c2c(F)cccc2OC)=NC3)ccc1C(=O)O [alisertib]
Method in brief: as §1

[4] = compound: COc1cc2nc(-c3cc(F)ccc3O)nc(N[C@@H]3CNC[C@H]3C(C)(C)O)c2cc1OC
Method in brief: as §1

gefitinib = compound: COc1cc2ncnc(Nc3ccc(F)c(Cl)c3)c2cc1OCCCN1CCOCC1 [gefitinib]
Method in brief: as §1

lapatinib = compound: CS(=O)(=O)CCNCc1ccc(-c2ccc3ncnc(Nc4ccc(OCc5cccc(F)c5)c(Cl)c4)c3c2)o1 [lapatinib]
Method in brief: as §1

pictilisib = compound: CS(=O)(=O)N1CCN(Cc2cc3nc(-c4cccc5[nH]ncc45)nc(N4CCOCC4)c3s2)CC1 [pictilisib]
Method in brief: as §1

crizotinib = compound: C[C@@H](Oc1cc(-c2cnn(C3CCNCC3)c2)cnc1N)c1c(Cl)ccc(F)c1Cl [crizotinib]
Method in brief: as §1

[5] = compound: C[C@H](C1=CC=C(C=C1)C(=O)NC2=C3C=CNC3=NC=C2)N
Method in brief: as §1

duvelisib = compound: C[C@H](Nc1ncnc2nc[nH]c12)c1cc2cccc(Cl)c2c(=O)n1-c1ccccc1 [duvelisib]
Method in brief: as §1

gandotinib = compound: Cc1cc(Nc2cc(CN3CCOCC3)c3nc(C)c(Cc4ccc(Cl)cc4F)n3n2)n[nH]1 [gandotinib]
Method in brief: as §1

tozasertib = compound: Cc1cc(Nc2cc(N3CCN(C)CC3)nc(Sc3ccc(NC(=O)C4CC4)cc3)n2)n[nH]1 [tozasertib]
Method in brief: as §1

doramapimod = compound: Cc1ccc(-n2nc(C(C)(C)C)cc2NC(=O)Nc2ccc(OCCN3CCOCC3)c3ccccc23)cc1 [doramapimod]
Method in brief: as §1

bafetinib = compound: Cc1ccc(NC(=O)c2ccc(CN3CC[C@H](N(C)C)C3)c(C(F)(F)F)c2)cc1Nc1nccc(-c2cncnc2)n1 [bafetinib]
Method in brief: as §1

[6] = compound: Cc1cccc(CC(=O)N2CCc3c2ccc(-c2cn(C)c4ncnc(N)c24)c3F)n1
Method in brief: as §1

Measured: log2 fold change

POLR3E (UniProt Q9NVU0)
inactive: alvocidib 0.011 | Tubastatin A -0.08 | [1] 0.009 | defactinib 0.02 | [2] 0.009 | encorafenib 0.004 | [3] 0.104 | alisertib 0.024 | [4] -0.003 | gefitinib 0.009 | lapatinib -0.014 | pictilisib -0.001 | crizotinib 0.003 | [5] -0.001 | duvelisib 0.01 | gandotinib -0.028 | tozasertib -0.011 | doramapimod -0.001 | bafetinib -0.018 | [6] 0.013

PRKAR2B (UniProt P31323)
inactive: alvocidib 0 | Tubastatin A -0.021 | [1] -0.05 | defactinib -0.117 | [2] -0.023 | encorafenib 0.04 | [3] 0.1 | alisertib -0.014 | [4] -0.032 | gefitinib -0.046 | lapatinib 0.013 | pictilisib -0.059 | crizotinib -0.007 | [5] -0.011 | duvelisib 0 | tozasertib 0.038 | doramapimod 0.017 | bafetinib -0.02 | [6] 0.001
active: gandotinib -0.31

PTMA (UniProt P06454)
Sequence of UniProt P06454 (P06454 whole entry, looked up): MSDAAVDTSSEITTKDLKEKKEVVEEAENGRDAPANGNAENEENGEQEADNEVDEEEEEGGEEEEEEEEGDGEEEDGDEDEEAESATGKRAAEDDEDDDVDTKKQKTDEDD
active: [5] 0.505 | [6] -0.375
inactive: alvocidib 0.194 | Tubastatin A 0.09 | [1] -0.104 | defactinib 0.049 | [2] 0.007 | encorafenib -0.003 | [3] -0.038 | alisertib 0.01 | [4] 0.042 | gefitinib 0.014 | lapatinib -0.059 | pictilisib -0.014 | crizotinib 0.08 | duvelisib 0.009 | gandotinib -0.277 | tozasertib 0.012 | doramapimod -0.031 | bafetinib 0.058

PLEKHA5 isoform 6 (UniProt Q9HAU0)
Sequence of UniProt Q9HAU0 (Q9HAU0 whole entry, looked up): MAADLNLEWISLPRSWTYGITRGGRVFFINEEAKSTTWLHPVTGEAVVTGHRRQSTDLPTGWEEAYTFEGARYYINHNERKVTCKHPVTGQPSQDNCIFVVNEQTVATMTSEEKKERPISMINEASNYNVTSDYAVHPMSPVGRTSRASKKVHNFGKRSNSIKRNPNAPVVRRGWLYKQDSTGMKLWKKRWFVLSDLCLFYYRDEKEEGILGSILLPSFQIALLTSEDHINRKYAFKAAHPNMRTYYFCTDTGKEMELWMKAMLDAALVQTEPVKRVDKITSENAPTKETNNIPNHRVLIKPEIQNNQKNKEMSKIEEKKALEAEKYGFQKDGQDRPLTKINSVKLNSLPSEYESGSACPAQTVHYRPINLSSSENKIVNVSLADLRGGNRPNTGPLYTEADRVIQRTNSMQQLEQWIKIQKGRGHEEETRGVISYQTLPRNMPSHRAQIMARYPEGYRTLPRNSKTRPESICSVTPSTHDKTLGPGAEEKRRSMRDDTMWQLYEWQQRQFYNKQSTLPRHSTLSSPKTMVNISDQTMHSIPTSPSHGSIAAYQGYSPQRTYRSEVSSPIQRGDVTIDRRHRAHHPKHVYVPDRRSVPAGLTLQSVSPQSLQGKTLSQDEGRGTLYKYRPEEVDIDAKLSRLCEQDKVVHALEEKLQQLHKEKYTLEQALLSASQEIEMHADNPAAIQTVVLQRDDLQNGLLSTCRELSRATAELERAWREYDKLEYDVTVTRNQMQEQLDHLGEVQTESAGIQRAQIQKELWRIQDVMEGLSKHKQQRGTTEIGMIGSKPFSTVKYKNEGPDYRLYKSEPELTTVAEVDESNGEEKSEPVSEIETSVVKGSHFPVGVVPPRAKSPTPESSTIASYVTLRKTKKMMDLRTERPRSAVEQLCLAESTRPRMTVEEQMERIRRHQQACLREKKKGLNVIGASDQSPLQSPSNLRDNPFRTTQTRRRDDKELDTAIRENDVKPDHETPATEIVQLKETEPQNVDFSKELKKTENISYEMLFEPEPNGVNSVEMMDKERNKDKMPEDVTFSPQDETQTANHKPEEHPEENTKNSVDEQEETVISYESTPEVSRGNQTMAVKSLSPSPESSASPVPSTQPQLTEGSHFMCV
inactive: alvocidib -0.11 | Tubastatin A -0.074 | [1] 0.02 | defactinib 0.065 | [2] 0.006 | encorafenib -0.016 | [3] 0.054 | alisertib 0.035 | [4] -0.03 | gefitinib -0.039 | lapatinib 0.003 | pictilisib -0.054 | crizotinib 0.006 | [5] -0.033 | duvelisib -0.032 | gandotinib 0.093 | tozasertib 0.002 | doramapimod -0.028 | bafetinib -0.061 | [6] 0.002

PIK3CB (UniProt P42338)
Sequence of UniProt P42338 (P42338 whole entry, looked up): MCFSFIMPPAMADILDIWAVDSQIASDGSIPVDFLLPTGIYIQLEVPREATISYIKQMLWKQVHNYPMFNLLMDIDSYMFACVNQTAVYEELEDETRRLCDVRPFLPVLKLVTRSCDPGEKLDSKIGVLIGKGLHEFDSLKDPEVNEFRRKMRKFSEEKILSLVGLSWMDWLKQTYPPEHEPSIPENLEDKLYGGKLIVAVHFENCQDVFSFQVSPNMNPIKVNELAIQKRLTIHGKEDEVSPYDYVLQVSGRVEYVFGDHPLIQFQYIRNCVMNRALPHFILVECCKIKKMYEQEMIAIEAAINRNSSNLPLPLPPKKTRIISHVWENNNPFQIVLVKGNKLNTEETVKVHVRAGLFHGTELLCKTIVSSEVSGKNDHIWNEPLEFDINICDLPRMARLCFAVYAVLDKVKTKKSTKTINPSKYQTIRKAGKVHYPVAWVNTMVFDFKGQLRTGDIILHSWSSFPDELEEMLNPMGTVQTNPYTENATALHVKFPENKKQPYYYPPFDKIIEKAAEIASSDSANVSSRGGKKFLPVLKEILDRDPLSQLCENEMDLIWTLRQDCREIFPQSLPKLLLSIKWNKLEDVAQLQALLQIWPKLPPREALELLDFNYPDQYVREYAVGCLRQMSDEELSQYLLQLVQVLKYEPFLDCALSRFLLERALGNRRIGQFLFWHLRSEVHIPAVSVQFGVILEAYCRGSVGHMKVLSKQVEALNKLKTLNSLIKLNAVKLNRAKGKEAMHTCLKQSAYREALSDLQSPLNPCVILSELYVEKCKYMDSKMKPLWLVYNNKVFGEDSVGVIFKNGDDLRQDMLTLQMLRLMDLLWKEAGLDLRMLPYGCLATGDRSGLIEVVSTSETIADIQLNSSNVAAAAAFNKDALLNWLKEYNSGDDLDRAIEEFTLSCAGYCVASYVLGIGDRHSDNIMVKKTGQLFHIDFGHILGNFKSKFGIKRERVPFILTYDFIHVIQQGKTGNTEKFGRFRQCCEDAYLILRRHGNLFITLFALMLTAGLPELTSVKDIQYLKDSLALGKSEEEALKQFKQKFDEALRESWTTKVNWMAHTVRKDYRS
inactive: alvocidib -0.002 | Tubastatin A -0.123 | [1] 0.056 | defactinib -0.044 | [2] -0.013 | encorafenib -0.02 | [3] -0.126 | alisertib -0.01 | [4] -0.011 | gefitinib -0.019 | lapatinib -0.007 | crizotinib -0.068 | [5] 0.022 | gandotinib 0.096 | tozasertib 0.017 | doramapimod -0.006 | bafetinib -0.034 | [6] 0.012
active: pictilisib 0.497 | duvelisib 0.645

PRRC2A (UniProt P48634)
inactive: alvocidib -0.006 | Tubastatin A -0.014 | [1] -0.001 | defactinib 0.046 | [2] -0.012 | encorafenib 0.048 | [3] -0.044 | alisertib 0.016 | [4] 0.005 | gefitinib -0.008 | lapatinib -0.02 | pictilisib -0.017 | crizotinib 0.06 | [5] 0.011 | duvelisib -0.001 | gandotinib 0.007 | tozasertib -0.013 | doramapimod -0.073 | bafetinib 0.031 | [6] -0.058

PICALM (UniProt Q13492)
inactive: alvocidib -0.021 | Tubastatin A 0.029 | [1] -0.032 | defactinib -0.037 | [2] -0.033 | encorafenib 0.042 | [3] 0.014 | alisertib 0.008 | [4] 0.017 | gefitinib 0.008 | lapatinib 0.012 | pictilisib 0.001 | crizotinib 0.024 | [5] 0.052 | duvelisib 0.012 | gandotinib 0.022 | tozasertib 0.013 | doramapimod 0.028 | bafetinib -0.055 | [6] -0.007

POLA1 (UniProt P09884)
Sequence of UniProt P09884 (P09884 whole entry, looked up): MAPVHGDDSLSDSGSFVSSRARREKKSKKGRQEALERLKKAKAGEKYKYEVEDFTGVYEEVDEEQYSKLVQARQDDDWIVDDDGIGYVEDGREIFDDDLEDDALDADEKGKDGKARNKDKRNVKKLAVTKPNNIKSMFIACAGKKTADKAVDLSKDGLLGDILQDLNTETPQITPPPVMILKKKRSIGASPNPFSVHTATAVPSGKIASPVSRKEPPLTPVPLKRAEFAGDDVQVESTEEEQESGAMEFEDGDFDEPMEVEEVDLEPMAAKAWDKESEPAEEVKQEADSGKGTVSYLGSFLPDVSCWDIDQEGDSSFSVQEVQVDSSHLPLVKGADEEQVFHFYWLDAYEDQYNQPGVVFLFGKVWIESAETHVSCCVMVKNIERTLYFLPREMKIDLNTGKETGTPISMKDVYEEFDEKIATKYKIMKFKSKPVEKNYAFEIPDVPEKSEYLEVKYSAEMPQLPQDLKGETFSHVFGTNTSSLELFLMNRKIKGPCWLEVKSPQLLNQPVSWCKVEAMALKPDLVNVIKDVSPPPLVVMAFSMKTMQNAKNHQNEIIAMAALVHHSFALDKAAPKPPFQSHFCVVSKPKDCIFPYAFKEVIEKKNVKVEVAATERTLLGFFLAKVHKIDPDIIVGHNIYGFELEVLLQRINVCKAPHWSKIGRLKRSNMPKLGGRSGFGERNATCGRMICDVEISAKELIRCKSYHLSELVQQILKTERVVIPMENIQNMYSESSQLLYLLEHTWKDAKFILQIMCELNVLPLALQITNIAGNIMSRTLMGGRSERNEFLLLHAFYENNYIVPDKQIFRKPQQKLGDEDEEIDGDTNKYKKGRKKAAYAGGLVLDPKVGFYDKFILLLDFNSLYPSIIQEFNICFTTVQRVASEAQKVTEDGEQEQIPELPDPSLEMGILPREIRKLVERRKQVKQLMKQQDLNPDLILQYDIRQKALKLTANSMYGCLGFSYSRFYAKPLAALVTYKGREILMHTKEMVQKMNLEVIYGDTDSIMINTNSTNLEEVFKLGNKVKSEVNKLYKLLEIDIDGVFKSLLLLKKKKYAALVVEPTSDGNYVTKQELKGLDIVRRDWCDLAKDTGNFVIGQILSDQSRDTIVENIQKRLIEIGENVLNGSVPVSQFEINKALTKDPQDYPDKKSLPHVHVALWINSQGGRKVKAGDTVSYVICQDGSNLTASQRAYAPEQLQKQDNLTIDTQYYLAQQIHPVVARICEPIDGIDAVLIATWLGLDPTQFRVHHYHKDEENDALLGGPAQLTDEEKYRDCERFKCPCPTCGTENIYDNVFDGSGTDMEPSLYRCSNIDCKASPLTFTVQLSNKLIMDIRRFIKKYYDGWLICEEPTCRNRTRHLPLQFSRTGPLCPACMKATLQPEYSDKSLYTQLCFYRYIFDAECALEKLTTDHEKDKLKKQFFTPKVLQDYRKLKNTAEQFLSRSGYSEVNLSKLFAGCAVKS
inactive: alvocidib -0.01 | Tubastatin A -0.031 | [1] 0.037 | defactinib 0.016 | [2] -0.004 | encorafenib 0.022 | [3] 0.061 | alisertib -0.013 | [4] 0.014 | gefitinib 0.008 | lapatinib -0.022 | pictilisib -0.044 | crizotinib -0.03 | [5] -0.011 | duvelisib 0.009 | gandotinib -0.016 | tozasertib 0.003 | doramapimod 0.01 | bafetinib -0.057 | [6] 0.004

PELO (UniProt Q9BRX2)
Sequence of UniProt Q9BRX2 (Q9BRX2 whole entry, looked up): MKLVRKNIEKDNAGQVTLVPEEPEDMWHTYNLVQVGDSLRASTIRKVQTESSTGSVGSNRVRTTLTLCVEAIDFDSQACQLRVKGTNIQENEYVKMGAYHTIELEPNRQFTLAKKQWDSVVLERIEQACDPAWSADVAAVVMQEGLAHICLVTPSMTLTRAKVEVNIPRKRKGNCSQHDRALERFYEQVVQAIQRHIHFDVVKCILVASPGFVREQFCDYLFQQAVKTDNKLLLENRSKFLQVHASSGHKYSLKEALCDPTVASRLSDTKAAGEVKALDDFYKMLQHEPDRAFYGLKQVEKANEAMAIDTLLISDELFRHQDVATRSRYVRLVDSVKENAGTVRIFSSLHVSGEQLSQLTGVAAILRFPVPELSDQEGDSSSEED
active: [5] 0.369
inactive: alvocidib 0.149 | Tubastatin A -0.086 | [1] 0.026 | defactinib -0.022 | [2] -0.043 | encorafenib 0.056 | [3] 0.084 | alisertib 0.008 | [4] 0.006 | gefitinib 0.006 | lapatinib 0.036 | pictilisib 0.001 | crizotinib -0.064 | duvelisib -0.039 | gandotinib -0.202 | tozasertib 0.022 | doramapimod 0.019 | bafetinib -0.054 | [6] -0.175

PRIM2 (UniProt P49643)
inactive: alvocidib -0.008 | Tubastatin A -0.138 | [1] 0.033 | defactinib -0.01 | [2] 0.009 | encorafenib -0.002 | [3] 0.035 | alisertib -0.017 | [4] -0.009 | gefitinib 0.01 | lapatinib 0.045 | pictilisib -0.025 | crizotinib -0.017 | [5] 0.007 | duvelisib -0.002 | gandotinib -0.056 | tozasertib -0.04 | doramapimod 0.028 | bafetinib -0.1 | [6] 0.004

PPP3CA isoform 2 (UniProt Q08209)
inactive: alvocidib 0.043 | Tubastatin A 0.017 | [1] 0.033 | defactinib 0.101 | [2] 0.01 | encorafenib 0.023 | [3] 0 | alisertib 0.061 | [4] -0.001 | gefitinib 0.09 | lapatinib -0.008 | pictilisib 0.085 | crizotinib 0.048 | [5] 0.075 | duvelisib 0.008 | gandotinib -0.099 | tozasertib -0.068 | doramapimod -0.006 | bafetinib -0.026 | [6] -0.091

PPP2R5C isoform 5 (UniProt Q13362)
inactive: alvocidib 0.016 | Tubastatin A -0.018 | [1] 0.012 | defactinib 0.029 | [2] -0.048 | encorafenib 0.029 | [3] -0.039 | alisertib 0.002 | [4] -0.014 | gefitinib 0.004 | lapatinib -0.03 | pictilisib 0.01 | crizotinib 0.004 | [5] 0.069 | duvelisib 0.02 | gandotinib -0.08 | tozasertib 0.054 | doramapimod -0.005 | bafetinib -0.001 | [6] -0.036

PYCR2 (UniProt Q96C36)
Sequence of UniProt Q96C36 (Q96C36 whole entry, looked up): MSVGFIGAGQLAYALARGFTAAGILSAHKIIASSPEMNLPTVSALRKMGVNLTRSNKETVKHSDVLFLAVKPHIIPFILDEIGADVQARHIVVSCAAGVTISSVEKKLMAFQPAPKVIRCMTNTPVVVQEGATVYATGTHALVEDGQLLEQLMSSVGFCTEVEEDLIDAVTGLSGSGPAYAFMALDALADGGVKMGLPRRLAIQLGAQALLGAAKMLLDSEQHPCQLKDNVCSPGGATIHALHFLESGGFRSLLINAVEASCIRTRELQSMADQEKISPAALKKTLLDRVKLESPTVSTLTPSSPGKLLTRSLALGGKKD
inactive: alvocidib -0.052 | Tubastatin A 0.041 | [1] 0.004 | defactinib 0.001 | [2] 0.011 | encorafenib -0.005 | [3] -0.038 | alisertib 0.013 | [4] -0.001 | gefitinib -0.005 | lapatinib -0.029 | pictilisib -0.021 | crizotinib 0.026 | [5] 0.021 | duvelisib -0.004 | gandotinib 0.01 | tozasertib 0.001 | doramapimod -0.012 | bafetinib 0.034 | [6] -0.01

PUS3 (UniProt Q9BZE2)
inactive: alvocidib 0.094 | Tubastatin A -0.181 | [1] 0.035 | defactinib -0.089 | [2] -0.117 | encorafenib 0.06 | [3] 0.04 | alisertib 0.01 | [4] -0.021 | gefitinib 0.041 | lapatinib 0.008 | pictilisib -0.085 | crizotinib 0.013 | [5] 0.148 | duvelisib -0.03 | gandotinib -0.234 | tozasertib 0.019 | doramapimod -0.087 | bafetinib -0.005 | [6] -0.185

PRPH isoform 2 (UniProt P41219)
inactive: alvocidib 0.062 | Tubastatin A 0.021 | [1] -0.049 | defactinib -0.081 | [2] -0.133 | encorafenib -0.023 | [3] -0.178 | alisertib -0.012 | [4] -0.028 | gefitinib 0.014 | lapatinib 0.082 | pictilisib 0.131 | crizotinib 0.05 | [5] 0.03 | duvelisib 0.051 | gandotinib -0.08 | tozasertib 0.096 | doramapimod -0.015 | bafetinib 0.025 | [6] 0.001

PPCDC (UniProt Q96CD2)
Sequence of UniProt Q96CD2 (Q96CD2 whole entry, looked up): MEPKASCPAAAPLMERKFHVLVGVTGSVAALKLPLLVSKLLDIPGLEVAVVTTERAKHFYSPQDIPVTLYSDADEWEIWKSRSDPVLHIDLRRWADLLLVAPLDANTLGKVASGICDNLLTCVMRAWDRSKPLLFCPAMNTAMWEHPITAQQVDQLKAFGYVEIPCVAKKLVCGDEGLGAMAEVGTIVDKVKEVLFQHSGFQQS
inactive: alvocidib -0.08 | Tubastatin A 0.034 | [1] -0.053 | defactinib -0.037 | [2] -0.054 | encorafenib -0.082 | [3] -0.027 | alisertib -0.051 | [4] 0.032 | gefitinib 0.028 | lapatinib -0.023 | pictilisib -0.176 | crizotinib 0 | duvelisib 0.062 | gandotinib 0.152 | tozasertib 0 | doramapimod 0.024 | bafetinib 0.034 | [6] 0.19
active: [5] -0.342

Reference: the supplement of paper PMC10849652
